# In PubChem BioAssay (NCI):
# The panel holds about 83,000 compounds, 20% with a hit somewhere; the sample as a whole holds those more often.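 Treatment: one concentration, 48 hours, 96-well format. Scoring: percent growth, with anything below 10 considered active.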 Calls of active or inactive are those of the source.
# Tested on: UACC-62 melanoma
# Assay: NCI-60 one-dose screen, 48 h (100 = growth as untreated, 0 = no growth, -100 = all killed)
# Conditions: 10 µM unless noted
row,Structure (SMILES),growth
1,O=C1Nc2ccc(Br)cc2/C1=N\c1nnc(-c2ccc(Cl)cc2)o1,60.1% (inactive)
2,C#C[C@]1(O)CC[C@H]2[C@@H]3CC=C4c5sc(Nc6cccc(C)n6)nc5CC[C@]4(C)[C@H]3CC[C@@]21C,-20.9% (active)
3,CS(=O)(=O)c1ccc2c(c1)c1c(n2Cc2ccc(Cl)cc2)CCCC1,43.2% (inactive)
4,COc1ccc(-c2nnc(/N=C3/C(=O)Nc4ccc(Br)cc43)o2)cc1,95.7% (inactive)
5,COc1ccc(S(=O)(=O)n2cc(C=O)c3ccccc32)c(OC)c1,63.1% (inactive)
6,O=C1c2c(c3c4cccnc4[nH]c3c3ccc4ccccc4c23)C(=O)N1CCN1CCOCC1,57.7% (inactive)
7,COc1ccc(NC2=C(Cl)C(=O)C(C)=C(C)C2=O)cc1,91% (inactive)
8,COc1ccc(-c2cc(-c3ccc(Cl)cc3)nc3nc(N)nn23)cc1,92.8% (inactive)
9,C#C[C@]1(O)CC[C@H]2[C@@H]3CC=C4c5sc(Nc6nc(C)cc(OC)n6)nc5CC[C@]4(C)[C@H]3CC[C@@]21C,0.98% (active)
10,COc1ccc(/C=C/C(=O)c2nnn(-c3ccc(C(=O)O)cc3)c2C)cc1OC,90.3% (inactive)
11,COc1cc(O)c2c(c1)/C=C/C[C@H](O)[C@H](O)C(=O)/C=C\C[C@H](C)OC2=O,-16.3% (active)
12,COc1ccccc1/C=C/C(=O)c1nnn(-c2ccc(C(=O)O)cc2)c1C,79.7% (inactive)
13,O=S(=O)(Nc1ccc(C2CC2)cc1)c1ccc(-c2cnc(C3CC3)o2)cc1,48.5% (inactive)
14,COc1cc(/C=N/Nc2ccnc3cc(Cl)ccc23)cc(OC)c1O,101% (inactive)
15,COc1ccc(-c2nc(SCC(C)C)nc(N/N=C\c3cccc([N+](=O)[O-])c3)c2C#N)cc1,75.6% (inactive)
16,CCCCCCNC(=O)Oc1ccc(/C(=C(\C)c2ccc(OC)cc2)c2ccc(OCCN(C)C)cc2)cc1,89.4% (inactive)
17,CCCCSc1nnc(-c2ccc(-c3ccc(Cl)cc3)nc2C)o1,84.1% (inactive)
18,CC(C)c1nn(-c2ccccc2)c(N2CCCCC2)c1/C=N/NC(N)=S,92.5% (inactive)
19,C#C[C@]1(O)CC[C@H]2[C@@H]3CC=C4c5sc(Nc6ccc(OC)nc6)nc5CC[C@]4(C)[C@H]3CC[C@@]21C,70.5% (inactive)

row,Structure (SMILES),growth
1,COc1cc(-c2noc(C[C@@H](NC(=O)OCc3ccccc3)C(C)C)n2)cc(OC)c1OC,88.4% (inactive)
2,COc1ccc(-c2ccc3c4c(cccc24)C(=O)N(N2C(=O)c4cccc5cccc(c45)C2=O)C3=O)cc1,96.8% (inactive)
3,Cc1nn(-c2ccc(Br)cc2)c2nc(CCl)[nH]c(=O)c12,95.1% (inactive)
4,CN1CCN(c2ccc(C(=O)Nc3cccc(-c4cn(-c5ccc(S(N)(=O)=O)cc5)nn4)c3)cc2C(F)(F)F)CC1,82.7% (inactive)
5,COc1ccc(Cn2cc3c(c2-c2ccccc2)CCCc2cnoc2-3)cc1[N+](=O)[O-],52.1% (inactive)
6,NS(=O)(=O)Oc1ccc2nc(Nc3ccc(F)c(F)c3)ccc2c1,85.5% (inactive)
7,O=C1c2c(c3c4cc(Br)ccc4[nH]c3c3ccc4ccccc4c23)C(=O)N1CCN1CCNCC1,78.8% (inactive)
8,CC1CCN(S(=O)(=O)c2ncsc2-c2ccccc2)CC1,96.5% (inactive)
9,O=C1NC(=O)c2c1c1c3ccccc3ccc1c1[nH]c3ccccc3c21,15.2% (inactive)
10,COc1cc([C@H]2OC[C@H]3[C@@H]2CO[C@@H]3c2ccc(O)c(OC)c2)ccc1O,91% (inactive)
11,CCN(CC)CCN1C(=O)c2c(c3c4cc(Br)ccc4[nH]c3c3ccc4ccccc4c23)C1=O,31.7% (inactive)
12,CC(C)=CCC[C@](C)(O)[C@H]1CC[C@]2(C)[C@@H]1CC[C@@H]1[C@@]3(C)CCC(NC(=O)c4ccccc4C(=O)O)C(C)(C)[C@@H]3CC[C@]12C (stereo partly drawn),28.7% (inactive)
13,Clc1ccc(-c2csc(N/N=C/c3nc4ccccc4n3C3CC3)n2)cc1,98.4% (inactive)
14,Cc1ccc(-c2csc(N/N=C/c3nc4ccccc4n3C3CC3)n2)cc1,95.1% (inactive)
15,C#C[C@]1(O)CC[C@H]2[C@@H]3CC=C4c5sc(-c6ccccn6)nc5CC[C@]4(C)[C@H]3CC[C@@]21C,67.6% (inactive)
16,O=C1c2c(c3c4cccnc4[nH]c3c3ccc4ccccc4c23)C(=O)N1CCN1CCNCC1,79.6% (inactive)
17,O=C1c2c(c3c4cccnc4[nH]c3c3ccc4ccccc4c23)C(=O)N1CCN1CCCCC1,49.6% (inactive)
18,COc1ccc(-c2nc(SCCC(C)C)nc(N/N=C\c3ccc(O)cc3)c2C#N)cc1,93.9% (inactive)
19,CN(C)C(=O)C1=NC(CO)C(=O)N(c2ccc(Cl)cc2)N1 (stereo not drawn),96.6% (inactive)

# Tested on: LOX IMVI melanoma
# Assay: as above
# Conditions: 10 µM unless noted
row,Structure (SMILES),growth
1,CS(=O)(=O)c1ccc2c(c1)c1c(n2Cc2ccc(Cl)cc2)CCCC1,81.5% (inactive)
2,COc1ccc(S(=O)(=O)n2cc(C=O)c3ccccc32)c(OC)c1,64.3% (inactive)
3,COc1ccc(NC2=C(Cl)C(=O)C(C)=C(C)C2=O)cc1,65.8% (inactive)
4,COc1ccc(-c2cc(-c3ccc(Cl)cc3)nc3nc(N)nn23)cc1,105% (inactive)
5,COc1ccc(/C=C/C(=O)c2nnn(-c3ccc(C(=O)O)cc3)c2C)cc1OC,76.2% (inactive)
6,COc1cc(O)c2c(c1)/C=C/C[C@H](O)[C@H](O)C(=O)/C=C\C[C@H](C)OC2=O,-42.7% (active)
7,COc1ccccc1/C=C/C(=O)c1nnn(-c2ccc(C(=O)O)cc2)c1C,66.1% (inactive)
8,O=S(=O)(Nc1ccc(C2CC2)cc1)c1ccc(-c2cnc(C3CC3)o2)cc1,55.7% (inactive)
9,COc1cc(/C=N/Nc2ccnc3cc(Cl)ccc23)cc(OC)c1O,-96.2% (active)
10,CCCCCCNC(=O)Oc1ccc(/C(=C(\C)c2ccc(OC)cc2)c2ccc(OCCN(C)C)cc2)cc1,-48.5% (active)
11,CCCCSc1nnc(-c2ccc(-c3ccc(Cl)cc3)nc2C)o1,101% (inactive)
12,COc1cc(-c2noc(C[C@@H](NC(=O)OCc3ccccc3)C(C)C)n2)cc(OC)c1OC,101% (inactive)
13,Cc1nn(-c2ccc(Br)cc2)c2nc(CCl)[nH]c(=O)c12,-9.8% (active)
14,CN1CCN(c2ccc(C(=O)Nc3cccc(-c4cn(-c5ccc(S(N)(=O)=O)cc5)nn4)c3)cc2C(F)(F)F)CC1,23.1% (inactive)
15,COc1ccc(Cn2cc3c(c2-c2ccccc2)CCCc2cnoc2-3)cc1[N+](=O)[O-],87.8% (inactive)
16,NS(=O)(=O)Oc1ccc2nc(Nc3ccc(F)c(F)c3)ccc2c1,85.3% (inactive)
17,COc1cc([C@H]2OC[C@H]3[C@@H]2CO[C@@H]3c2ccc(O)c(OC)c2)ccc1O,9.99% (active)
18,CC(C)=CCC[C@](C)(O)[C@H]1CC[C@]2(C)[C@@H]1CC[C@@H]1[C@@]3(C)CCC(NC(=O)c4ccccc4C(=O)O)C(C)(C)[C@@H]3CC[C@]12C (stereo partly drawn),84.3% (inactive)
19,C#C[C@]1(O)CC[C@H]2[C@@H]3CC=C4c5sc(-c6ccccn6)nc5CC[C@]4(C)[C@H]3CC[C@@]21C,62.9% (inactive)
20,CN(C)C(=O)C1=NC(CO)C(=O)N(c2ccc(Cl)cc2)N1 (stereo not drawn),95.3% (inactive)
